According to PubChem BioAssay AID1159580 (chemical genetic matrix, 2015):
“And” between values parts separate entries of the source, which are not always exact repeats. Equal entries are not always repeated. Screen size: about 5,500 compounds; about 2,000 (36%) were called active. Roughly 18% stayed inconclusive and do not appear here. Rule as the data show it: active = normalized growth mostly below about 0.91 (no sharp cut-off); inconclusive = no clear call, values can overlap the other calls; inactive = mostly above about 0.92. Some of the results follow.

Test: chemical genetic growth profiling, strain panel (AID 1159580);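 also: tested at 20 µM; growth read once vehicle control cultures reached saturation at 30 °C; 1 = growth at the plate median or of vehicle wells; lower values mean less growth of the strain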
Details: S. cerevisiae deletion strains, growth OD

Measured: normalized growth

C[N+](C)(C)CCOC(N)=O
inactive: locus YAL013W, strain DEP1, hits give low values 1.01 | locus YAL021C, strain ccr4, hits give low values 1.03 | locus YAL026C, strain drs2, hits give low values 1.01 | locus YAL030W, strain snc1, hits give low values 1.01 | locus YAL040C, strain CLN3, hits give low values 1.05 | locus YBL061C, strain skt5, hits give low values 1.03 | locus YBR009C, strain hhf1, hits give low values 0.997 | locus YBR021W, strain FUR4, hits give low values 1.06 | locus YBR023C, strain chs3, hits give low values 1.02 | locus YBR171W, strain sec66, hits give low values 1.02 | locus YBR229C, strain ROT2, hits give low values 1.01 | locus YBR231C, strain swc5, hits give low values 1.02 | locus YBR279W, strain paf1, hits give low values 1.01 | locus YCL011C, strain gbp2, hits give low values 1.01 | locus YCL016C, strain dcc1, hits give low values 1.03 | locus YCL029C, strain bik1, hits give low values 0.973 | locus YCL061C, strain MRC1 (second series), hits give low values 0.987 | locus YCL069W, strain vba3, hits give low values 1.03 | locus YCR088W, strain abp1, hits give low values 1.01 | locus YDL005C, strain med2, hits give low values 1.03 | locus YDL035C, strain GPR1, hits give low values 1.04 | locus YDL040C, strain nat1, hits give low values 1.02 | locus YDL074C, strain BRE1, hits give low values 0.995 | locus YDL101C, strain DUN1, hits give low values 0.986 | locus YDL185W, strain tfp1, hits give low values 0.953 | locus YDL192W, strain arf1, hits give low values 0.976 | locus YDR001C, strain nth1, hits give low values 1.02 | locus YDR069C, strain doa4, hits give low values 1.01 | locus YDR101C, strain arx1, hits give low values 1 | locus YDR137W, strain rgp1, hits give low values 1.04 | locus YDR150W, strain NUM1, hits give low values 1.01 | locus YDR159W, strain sac3, hits give low values 1.02 | locus YDR162C, strain NBP2, hits give low values 1.03 | locus YDR195W, strain ref2 1.06 | locus YDR297W, strain sur2, hits give low values 1.02 | locus YDR318W, strain mcm21, hits give low values 0.987 | locus YDR334W, strain swr1, hits give low values 1.02 | locus YDR335W, strain msn5, hits give low values 1.03 | locus YDR388W, hits give low values 0.984 | locus YDR392W, strain spt3, hits give low values 1.02 | locus YDR502C, strain sam2, hits give low values 0.99 | locus YEL003W, strain gim4, hits give low values 1.02 | locus YEL037C, strain rad23, hits give low values 1.02 | locus YEL061C, strain CIN8 (second series), hits give low values 1.01 | locus YEL061C, strain CIN8, hits give low values 1 | locus YER002W, strain NOP16, hits give low values 0.986 | locus YER015W, strain faa2, hits give low values 1.03 | locus YER016W, strain bim1, hits give low values 1.01 | locus YER110C, hits give low values 0.944 | locus YER111C, strain swi4, hits give low values 1.03 | locus YER155C, strain BEM2 (second series), hits give low values 1.03 | locus YER155C, strain BEM2, hits give low values 0.991 | locus YER167W, strain BCK2, hits give low values 1.01 | locus YFR010W, strain ubp6, hits give low values 1.02 | locus YGL078C, strain dbp3, hits give low values 0.986 | locus YGL086W, strain mad1, hits give low values 1 | locus YGL167C, strain pmr1, hits give low values 1.03 | locus YGL173C, strain kem1, hits give low values 1.02 | locus YGL227W, strain vid30, hits give low values 1.01 | locus YGL240W, strain doc1, hits give low values 1.02 | locus YGL248W, strain PDE1, hits give low values 1.01 | locus YGL253W, strain hxk2, hits give low values 1.02 | locus YGR078C, strain PAC10, hits give low values 0.992 and 0.993 | locus YGR135W, strain pre9, hits give low values 0.978 | locus YGR252W, strain gcn5, hits give low values 1.07 | locus YHR013C, strain ard1, hits give low values 1.04 | locus YHR027C, strain rpn1, hits give low values 1.01 | locus YHR030C, strain SLT2, hits give low values 1.01 and 0.989 | locus YHR079C, strain IRE1 (second series), hits give low values 0.962 | locus YHR079C, strain IRE1, hits give low values 0.998 | locus YHR094C, strain hxt1, hits give low values 0.976 | locus YHR129C, strain ARP1, hits give low values 1 | locus YHR142W, strain chs7, hits give low values 1.02 | locus YHR200W, strain rpn10, hits give low values 0.979 | locus YIL066C, strain RNR3, hits give low values 1.02 | locus YIL073C, strain SPO22, hits give low values 0.927 | locus YIL125W, strain kgd1, hits give low values 0.986 | locus YIR030C, strain dcg1, hits give low values 0.959 | locus YJL092W, strain hpr5, hits give low values 1.01 | locus YJL095W, strain BCK1 (second series), hits give low values 1.03 | locus YJL095W, strain BCK1, hits give low values 0.981 and 0.988 | locus YJL115W, strain asf1, hits give low values 1.02 | locus YJL129C, strain trk1, hits give low values 1.02 | locus YJL134W, strain LCB3, hits give low values 1 | locus YJL164C, strain tpk1, hits give low values 1.01 | locus YJL166W, strain qcr8, hits give low values 0.992 | locus YJL168C, strain set2, hits give low values 0.986 | locus YJL187C, strain SWE1 (second series), hits give low values 0.986 | locus YJL187C, strain SWE1, hits give low values 1.02 | locus YJR043C, strain POL32, hits give low values 1.05 | locus YJR066W, strain TOR1, hits give low values 0.999 | locus YJR075W, strain HOC1, hits give low values 0.989 | locus YKL009W, strain mrt4, hits give low values 0.957
